PubChem BioAssay (Tox21)
Several values for one entry are separate records, joined by “and”; a condition that tells them apart may be missing. Identical values can stand only once. Records with an inconclusive call do not appear. A call without a number means that no potency is given here. Activity calls are given as the source filed them. Calls follow the shape of the dose curve; as a rule, active = well fitted cell-killing curve with a large enough effect in the repeat runs; inconclusive = weak or mixed curves; inactive = no such curve, though single readings can be large or run the other way.

Experiment: qHTS assay to identify small molecule agonists of the peroxisome proliferator-activated receptor delta (PPARd) signaling pathway - cell viability counter screen (AID 743211); also: nearly all actives have a fitted effect of over 55% in size
Conditions: PPARd-bla HEK293H viability, CellTiter-Glo luminescence, 17 h; series mostly up to 62.6 µM; activity change, negative = cytotoxicity: at the top concentration
Excerpt: U.S. Tox21 Program National Center for Advancing Translational Sciences [NCATS] NIH Chemical Genomics Center [NCGC] U.S. Environmental Protection Agency [EPA] National Institutes of Environmental Health Sciences [NIEHS] National Toxicology Program [NTP] U.S. Food and Drug Administration [FDA] Tox21 Assay Overview: The peroxisome proliferator-activated receptors (PPARs) are lipid-activated transcription factors of the nuclear receptor superfamily with three distinct subtypes namely PPAR alpha, PPAR delta (PPARd) and PPAR gamma. All these subtypes heterodimerizes with Retinoid X receptor (RXR) and have different physiological functions. […] To identify the compounds that activate PPAR-delta signaling, GeneBLAzer PPAR delta UAS-bla HEK293H cell line (Invitrogen, Carlsbad, CA, USA) containing a beta-lactamase reporter gene under the control of an Upstream Activator Sequence (UAS) was used to screen the Tox21 compound library. The cytotoxicity of the Tox21 compound library against the PPARd-bla cell line was tested in parallel by measuring the cell viability using CellTiter-Glo assay (Promega, Madison, WI) in the same wells.
Tox21 Assay Protocol Summary: PPARd-bla cells were dispensed at 3000 cells/6uL/well in 1536-well black wall/clear bottom plates using a Multidrop Combi (Thermo Fisher Scientific, Waltham, MA) dispenser. After the assay plates were incubated at 37 C and 5% CO2 for 5 h, 23 nL of compounds dissolved in DMSO, positive controls or DMSO only was transferred to the assay plate by a Pintool station (Kalypsys, San Diego, CA). The assay plates were incubated at 37C for 17 h. After 1 uL of LiveBLAzerTM B/G FRET substrate was added using a Bioraptr Flying Reagent Dispenser (FRD) workstation (Beckman Coulter, Indianapolis, IN, USA), the plates were incubated at room temperature for 2 h, and fluorescence intensity was measured by an Envision plate reader (PerkinElmer, Shelton, CT). For cell viability readout that measures cytotoxicity, 3 ul/well of CellTiter-Glo reagent was added into the assay plates using a Bioraptr FRD. After 30 min incubation at room temperature, the luminescence intensity in the plates was measured using a ViewLux plate reader (PerkinElmer).
Potency is read from the fitted curve at half-maximal effect.

Row | SMILES | Potency | activity change, negative = cytotoxicity
1 | CCCCC(CC)COCC1CO1 (stereo not given) | inactive | –
2 | O=C1OC2(c3cc(Br)c(O)c(Br)c3Oc3c2cc(Br)c(O)c3Br)c2c(Cl)c(Cl)c(Cl)c(Cl)c21 | – | 1.88% (inactive)
3 | Brc1cc(Oc2cc(Br)c(Br)c(Br)c2Br)c(Br)c(Br)c1Br | – | -3.96% (inactive)
4 | CCCC(=O)O | inactive | –
5 | CC(C)=CCCC(C)CCO (stereo not given) | inactive | –
6 | OC(CCl)CCl | – | 0.565% [at 81.1 µM] (inactive)
7 | CC1=CCC(C(C)(C)O)CC1 (stereo not given) | inactive | –
8 | c1ccc2c(c1)c1cccc3ccc4cccc2c4c31 | inactive | –
9 | C=C(C)C(=O)OCCOC(=O)C(=C)C | inactive | –
10 | Nc1ncn([C@@H]2O[C@H](CO)[C@@H](O)[C@H]2O)c(=O)n1 | inactive | –
11 | CCCCCCCCCC(=O)OC | inactive | –
12 | Nc1ncnc2nc[nH]c12 | inactive | –
13 | Cc1cccc([N+](=O)[O-])c1C | inactive | –
14 | c1ccc2c(c1)Oc1ccccc1S2 | inactive | –
15 | CC(C(=O)O)c1cccc(C(=O)c2ccccc2)c1 (stereo not given) | inactive | –
16 | O=C(O)c1ccccc1Nc1cccc(C(F)(F)F)c1 | – | -0.478% (inactive)
17 | COc1c(Cl)c(Cl)c(Cl)c(Cl)c1Cl | inactive | –
18 | c1ccc2cc(Nc3ccc(Nc4ccc5ccccc5c4)cc3)ccc2c1 | inactive | –
19 | O=[N+]([O-])c1ccc2c(c1)Cc1ccccc1-2 | inactive | –
20 | CC1=CC2C3CC(C=C3C)C2C1 (stereo not given) | inactive | –

Row | SMILES | Potency | activity change, negative = cytotoxicity
21 | CC(=O)C1(C)CC2=C(CCCC2(C)C)CC1C (stereo not given) | inactive | –
22 | O=C=Nc1ccc(Cc2ccc(N=C=O)cc2)cc1 | inactive | –
23 | Cc1[nH]c(=O)c(C#N)cc1-c1ccncc1 | – | 5.66% (inactive)
24 | c1ccc(Nc2ccccc2)cc1 | inactive | –
25 | Clc1nc(Cl)c(Cl)c(Cl)c1Cl | inactive | –
26 | CCCCC(CC)COC(=O)c1ccc(N(C)C)cc1 (stereo not given) | inactive | –
27 | Cc1c(C(N)=O)cc([N+](=O)[O-])cc1[N+](=O)[O-] | inactive | –
28 | O=c1oc(=O)c2cc3c(=O)oc(=O)c3cc12 | inactive | –
29 | NNc1ccc(C(=O)O)cc1 | inactive | –
30 | COC(=O)C1=C(C)NC(C)=C(C(=O)OCCN(C)Cc2ccccc2)C1c1cccc([N+](=O)[O-])c1 (stereo not given) | 24.4 µM (active) and 26.6 µM (active) | –
31 | COc1ccc(OC)c(C(O)CNC(=O)CN)c1 (stereo not given) | inactive | –
32 | Cc1ccc(C)c(O)c1C | inactive | –
33 | Cc1ncc[nH]1 | inactive | –
34 | O=C(COc1ccc(Cl)cc1)N1CCN(Cc2ccc3c(c2)OCO3)CC1 | – | -18% (inactive)
35 | c1ccc2sc(SSN3CCOCC3)nc2c1 | 15.5 µM (active) | –
36 | O=C(/C=C/c1ccccc1)OCc1ccccc1 | inactive | –
37 | CC(=O)c1ccccn1 | inactive | –
38 | CN(C)CCN(Cc1cccs1)c1ccccn1 | inactive | –
39 | NC=O | inactive | –
40 | OC[C@H]1O[C@@H]2O[C@H]3[C@H](O)[C@@H](O)[C@@H](O[C@H]4[C@H](O)[C@@H](O)[C@@H](O[C@H]5[C@H](O)[C@@H](O)[C@@H](O[C@H]6[C@H](O)[C@@H](O)[C@@H](O[C@H]7[C@H](O)[C@@H](O)[C@@H](O[C@H]8[C@H](O)[C@@H](O)[C@@H](O[C@H]1[C@H](O)[C@H]2O)O[C@@H]8CO)O[C@@H]7CO)O[C@@H]6CO)O[C@@H]5CO)O[C@@H]4CO)O[C@@H]3CO | inactive | –
